Source: PubChem
KB-3-1 tox: kills parental KB-3-1 adenocarcinoma cells; Potency, µM (series often up to 46.1 µM), hits mostly cytotoxic; hit rate 1.4% among 400,000; AID 1347075; KB-3-1 viability, CellTiter-Glo ATP luminescence, 72 h; note: % is set by controls: 0 for no effect and ±100 for the full control effect; nearly all actives have a fitted effect of over 60% in size
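Cytotoxicity measured as CellTiter-Glo luminescence after 72 h at 37 C. Compound titrations were pinned onto drug-naive KB-3-1 parental adenocarcinoma cells grown in DMEM with 10% FBS, and normalized data fitted to concentration-response curves.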
PINK1 modulator: PINK1 expression modulation. AID 624263. hit rate 0.2% among 410,000. Potency, µM (series often up to 76.6 µM), for inactives: at the top dose activation (PINK1 increase), most hits filed as activators. PINK1 immunofluorescence, high-content cytometry, 24 h; active = well fitted activation curve with a large enough effect; inconclusive = small, poorly fitted or top-dose-only effect; cell line not stated here; note: % of control where 0% means no effect; nearly all actives have a fitted effect of over 65% in size
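Compound titrations (5 concentrations, 24 h) on a stable cell line; DMSO and CCCP controls. Endpoint: fixed-cell PINK1 immunofluorescence with mitochondrial, cell and nuclear markers, scanned by microplate cytometer.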
KB-V1 cytotox: KB-V1 MDR subline cytotoxicity; KB-V1 MDR cells viability, CellTiter-Glo, 72 h; Potency, µM (highest dose often 46.1 µM), actives largely listed as cytotoxic; hit rate 3.4% among 400,000; AID 1347076; note: % is set by controls: 0 for no effect and ±100 for the full control effect; nearly all actives have a fitted effect of over 60% in size
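KB-V1 cells (P-gp-expressing MDR subline of KB-3-1) in phenol-red-free DMEM with 10% FBS were exposed to library compounds over a concentration series for 72 h at 37 degrees C. Viability read by CellTiter-Glo luminescence; concentration-effect curves fitted after normalization.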
SW480 rereplic: DNA re-replication induction in SW480 cells; SW480 DNA re-replication, Hoechst DNA content imaging, 48 h; Potency, µM (series often up to 46.1 µM), inactives show at the top dose re-replication activation, most hits filed as activators; hit rate 1.8% among 340,000; note: % of control where 0% means no effect; nearly all actives have a fitted effect of over 55% in size
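Compounds, transferred as 23 nL by pin tool, were incubated with cells for 48 hr; DNA content per nucleus was then quantified by Hoechst staining and fluorescence plate imaging.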
MCF10A rerep: inducers of DNA re-replication in MCF 10A breast cells; MCF 10A DNA re-replication, Hoechst nuclear intensity, 48 h; Potency, µM (doses to about 46.1 µM), inactives show at the highest dose activity, positive = re-replication, hits mostly activators; hit rate 2.9% among 350,000; AID 624296; note: % of control where 0% means no effect; nearly all actives have a fitted effect of over 50% in size
An asterisk follows results filed as active; i = inactive; ? = inconclusive; . = not tested or not shown; [ ] = another dose, or the depositor's remark. Hits are enriched below; roughly 6.7% of the tested compounds scored in any of these assays. Unless noted, calls come from the whole dose curve; as a rule, active = well fitted curve in the direction sought with a large enough effect; inconclusive = small, poorly fitted or top-dose-only effect, or another doubt; inactive = no such curve, though single readings can be large; an effect the other way counts as inactive or inconclusive. Potency is the fitted concentration of half-maximal effect.

SMILES	KB-3-1 tox	PINK1 modulator	KB-V1 cytotox	SW480 rereplic	MCF10A rerep
COc1ccc(-c2cc(C(=O)Nc3sc4c(c3C#N)CCCC4)c3ccccc3n2)cc1	i	15.6%	?	18.3%	4.4%
CCCn1cnc2cc(NC(=O)c3cc(OC)c(OC)c(OC)c3)ccc21	.	-0.8%	.	.	.
O=C(c1ccc(CS(=O)c2cccc(Cl)c2)o1)N1CCOCC1 (stereo not drawn)	i	-1.4%	i	2.0%	3.2%
COc1ccc(NC(=O)CSc2nc(C3CC3)nc3ccccc23)cc1	?	4.5%	?	13µM*	?
C=CCNC(=S)NNc1nc2c(c(=O)[nH]1)C1(CCCC1)Cc1ccccc1-2	i	7.8%	i	-20.4%	4.0%
COc1cccc(-c2nnc(NC(=O)c3ccc(Cl)s3)o2)c1	?	0.5%	i	24.9%	6.51µM*
CCOC(=O)NCc1ccc(S(=O)(=O)Nc2ccccc2C)cc1	i	-2.3%	23.1µM*	1.5%	1.1%
COc1ccccc1N1CCN(/N=C/c2ccc(O)c(O)c2)CC1	i	3.7%	i	13µM*	17.4%
CCN(CC(=O)Nc1ccc(NC(C)=O)cc1)C(=O)c1cccc(N2C(=O)c3ccccc3C2=O)c1	i	0.0%	?	-9.9%	-2.6%
CNC[C@@H]1OCc2cnnn2CCCC(=O)N([C@H](C)CO)C[C@H]1C	i	1.0%	?	.	.
Cc1ccc(S(=O)(=O)N(C)CC(=O)N(CC(C)C)C2CCS(=O)(=O)C2)cc1 (stereo not drawn)	i	1.5%	i	4.11µM*	4.1%
COC(=O)c1ccc(C2N=C(c3cccs3)CC(c3ccccc3O)N2)cc1 (stereo not drawn)	i	2.3%	i	?	18.4µM*
C/C(=N\NC(=O)c1ccccc1O)c1c(O)cc(C)oc1=O	i	-0.9%[38.3 µM]	?	5.8µM*	?
N#CCCN(CCC#N)C(=O)C1c2ccccc2Oc2ccccc21	i	0.1%	i	5.1%	7.2%
CCCOC(=O)c1c(NC(=O)c2nc3ncccn3n2)sc(C(=O)OCC)c1C	?	0.8%	i	.	.
CCOc1ccc(C=Nc2ccc(/C=C/c3ccnc4ccccc34)cc2)cc1OCC	i	-0.7%	i	.	.
Cc1ccc(Cl)cc1N1CCN(C(=O)c2cnc(N3CCOCC3)c3ccccc23)CC1	?	1.0%	?	.	.
CS(=O)(=O)N(CC(=O)Nc1ccc(S(=O)(=O)N2CCOCC2)cc1)c1cccc(F)c1	i	0.8%	i	23.1µM*	?
O=C(COC(=O)c1ccc(O)cc1)Nc1ccc2c(c1)OCO2	i	-0.4%	?	-5.4%	-0.4%
COc1ccc(CNc2nc(SCC(=O)NCc3ccco3)nc3ccccc23)cc1	i	3.6%[38.3 µM]	6.51µM*	-0.7%	20.0%
C/C(=N\OCC(=O)NC12CC3CC(CC(C3)C1)C2)c1cc2ccccc2o1	i	?	i	?	20.6µM*
COCCCNC(=O)c1c(N)n(-c2ccc3c(c2)OCO3)c2nc3ccccc3nc12	i	9.4%	i	6.51µM*	10µM*
N#Cc1c(NC(=O)CSc2ncc(-c3ccccc3)n2CC2CCCO2)sc2c1CCCC2 (stereo not drawn)	?	3.5%[38.3 µM]	3.26µM*	4.6%	?
CC(C)Oc1ccc(CNC(=O)c2ccc3c(c2)nc2n3CCOC2)cc1	.	2.5%	.	.	.
CCC(=O)N1CCN(c2ccc(Cl)cc2NC(=O)c2cccc([N+](=O)[O-])c2)CC1	i	-0.7%	i	-7.7%	?
SMILES	KB-3-1 tox	PINK1 modulator	KB-V1 cytotox	SW480 rereplic	MCF10A rerep
CC1CCC(NC(=O)C(C)N2C(=O)C3CCCCC3C2=O)CC1 (stereo not drawn)	i	0.3%	?	-9.2%	-2.5%
COc1cc(C2C(=O)N(C3CCCCCC3)CC(=O)N2CCc2ccccc2)ccc1OC(C)C (stereo not drawn)	.	0.2%	.	.	.
COc1ccc(C2c3ccc4ccccc4c3Oc3ncn(CCO)c(=N)c32)cc1OC (stereo not drawn)	i	0.5%	?	?	-1.3%
O=C(Cc1ccc(Cl)cc1)NCCS(=O)(=O)N1CCN(c2ccccc2F)CC1	13µM*	5.2%	7.31µM*	?	18.4µM*
Cc1ccccc1C(=O)Nc1ccc(C(=O)OCc2cc(=O)n3nc(C4CC4)sc3n2)cc1	?	-0.3%	i	.	.
CS(=O)(=O)c1ccc(Cl)c(NC(=O)COC(=O)COc2ccc3c(c2)CCC3)c1	i	0.5%	i	-591.6%	?
